Bioassay records (PubChem)
In the library only some 19% were active in any assay of this set; here they are far more common.
HT1080-NT tox: kills 2HG-producing HT-1080-NT fibrosarcoma cells; Potency, µM (series often up to 46.1 µM), without a hit: at the highest dose activity, negative = less viability, actives largely listed as cytotoxic; 360,000 tested, 1.6% active; HT-1080-NT fibrosarcoma viability, CellTiter-Glo ATP luminescence, 48 h;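 further: NT is the 2HG producing partner of a matched IDH1 knockdown line; potency means the concentration at half of the fitted maximal effect; 0% = DMSO-treated cells and -100% = media-only wells without cells; nearly all actives have a fitted effect of over 55% in size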
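Viability of the 2HG-overproducing fibrosarcoma line after 48 hours of compound exposure at 37 degrees C was determined by luminescence with CellTiter-Glo, and concentration-effect curves were then fitted and categorized.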
HT1080 IDH1KD tx: toxicity to HT-1080 IDH1 knockdown cells (counter line). HT-1080 IDH1 knockdown viability, ATP luminescence, 48 h. 360,000 tested, 2% active. Potency, µM (highest dose often 46.1 µM), for inactives: at the highest dose activity, negative = toxicity, most hits filed as cytotoxic;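 further: potency means the concentration at half of the fitted maximal effect; 0% = DMSO wells and -100% = cell-free medium wells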
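Knockdown cells (IDH1KD HT-1080) received compounds 2 h after plating at 750 cells/well and were kept 48 h at 37 °C in 5% FBS RPMI. A CellTiter-Glo luminescence read gave % activity for curve fitting.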
DT40 TDP1 no CPT: qHTS for Inhibitors of human tyrosyl-DNA phosphodiesterase 1 (TDP1): qHTS in cells in absence of CPT. DT40 Tdp1-/- hTDP1 cells, no CPT, ATP luminescence, 48 h. Potency, µM (top dose mostly 46.2 µM), for the others: at the highest dose activity change, negative = growth inhibition, hits mostly inhibitors. 420,000 tested, 15% active; further: potency means the concentration at half of the fitted maximal effect; nearly all actives have a fitted effect of over 55% in size
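No-CPT arm: Tdp1-/-;hTDP1 DT40 cells (400/well) plus compounds, incubated ≥48 hr at 37 °C. Readout CellTiter-Glo luminescence.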
IL1B secr inh: inflammasome signaling inhibition, IL-1 beta readout; activity change, % at 57.5 µM; AID 743279; THP-1 LPS/ATP IL-1B secretion, AlphaLISA, 16 h; hits give low values; 360,000 tested, 4.7% active; in the data active means activity change below about -50%; inconclusive means mostly about -30% to -49%
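THP-1 cells pretreated 1 hr with compounds (up to 57.5 uM final), then stimulated with LPS (250 ng/mL final) plus ATP (1.25 mM final); secreted IL-1B measured by AlphaLISA after 16 hr, decreased signal indicating inhibition.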
DT40 TDP1 CPT: growth inhibition of DT40 Tdp1-/-;hTDP1 cells with camptothecin (screen for TDP1 inhibitors). chicken DT40 Tdp1-/-;hTDP1 cells + 20 nM CPT, ATP luminescence, 48 h. Potency, µM (doses to about 46.2 µM), for the others: top-dose activity change, negative = growth inhibition, most hits filed as inhibitors. 420,000 tested, 12% active; further: potency means the concentration at half of the fitted maximal effect; nearly all actives have a fitted effect of over 55% in size
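Chicken DT40 Tdp1-/- cells complemented with human TDP1, 400 cells/well, exposed to compounds plus 20 nM camptothecin for at least 48 h at 37 C; viability read as ATP content by CellTiter-Glo luminescence.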
uPA generation: cell surface uPA generation inhibition; AID 540303; cell surface uPA generation assay, qHTS; 330,000 tested, 0.31% active; Potency, µM (series often up to 38.3 µM), for inactives: top-dose activity change, negative = inhibition, usual class: inhibitors; active means well fitted inhibition curve with a large enough effect; inconclusive means small, poorly fitted or top-dose-only effect; inactive means no such curve, though single readings can be large or run the other way; tested in mouse RAW 264.7 cells; further: potency means the concentration at half of the fitted maximal effect; nearly all actives have a fitted effect of over 55% in size
Active calls of the source: *; ? = inconclusive; / = no result shown; ! = not confirmed by another sample; [ ] = another dose, or the depositor's remark. Unless noted, the call rests on the fitted dose curve; in most records, active means well fitted curve in the direction sought with a large enough effect; inconclusive means small, poorly fitted or top-dose-only effect, or another doubt; inactive means no such curve, though single readings can be large; an effect the other way counts as inactive or inconclusive. Unless noted, on the % scale 0 is the no-effect control and ±100 the full control effect.

SMILES | HT1080-NT tox | HT1080 IDH1KD tx | DT40 TDP1 no CPT | IL1B secr inh | DT40 TDP1 CPT | uPA generation
CN(C(=O)Cn1cccc1C1=NC(c2ccccc2)CO1)c1ccccc1 (configuration not stated) | -2% | -2% | -5% | -2 | ? | 1%
COc1ccc(C(=O)C2CCCN(C/C=C/c3ccccc3OC)C2)c(OC)c1 (configuration not stated) | -14% | ? | 2.6µM* | ? | 21µM* | -2%
CCCCOc1ccc2c(c1)C(=O)c1cc(O)ccc1-2 | ? | ? | ? | -101* | -11% | 0%
NC(=O)CSc1ncc2c(n1)-c1ccccc1N(Cc1ccc(F)cc1)S2(=O)=O | / | / | -14% | / | -24% | /
COc1ccc(S(=O)(=O)CCC(=O)Nc2cc(C)ccc2OC)cc1 | 9% | 5% | -32% | 8 | -13% | 11%
CC1=C(C(=O)N2CCCC(N3CCN(c4ccccc4F)CC3)C2)OCCO1 (configuration not stated) | 7% | 6% | -1% | 3 | 3% | -3%
O=C(OC1CCN(c2ncc(C(F)(F)F)cc2Cl)CC1)c1cccc(C(F)(F)F)c1 | 5% | 8% | -14% | -5 | -11% | 2%
Cc1cc[n+](CC2OCc3ccccc3CO2)cc1 | ? | -2% | 18µM* | 47 | ? | -6%
CC(C)CN(C[C@@H](O)[C@H](Cc1ccccc1)NC(=O)O[C@H]1CO[C@H]2OCC[C@H]21)S(=O)(=O)c1ccc(N)cc1 | / | / | ? | / | -6% | /
CCCCCC1CCC(c2ccc(/C(N)=N/O)cc2)CC1 (configuration not stated) | -6% | 1% | 8.2µM* | 8 | 15µM* | -13%
COc1cc(-c2ccc(C)cc2)cc2c1OCCN(C(=O)CCn1ccc(C)n1)C2 | / | / | ? | / | 0%[9.04 µM] | /
COc1ccc(-c2noc(CCC(=O)NC3CCN(Cc4ccccc4)CC3)n2)cc1 | -24% | 0% | 12µM* | -30 | ? | 0%
NC(=O)C1CCN(c2ccnc3cc(Cl)ccc23)CC1 | 15% | 4% | 5% | -4 | 2% | 11%
CC(NC(=O)c1cccc(Nc2nc3ccccc3n3nnnc23)c1)c1ccccc1 (configuration not stated) | / | / | 7.3µM* | / | 9.2µM* | /
CNC(=O)c1c(NC(=O)CS(=O)(=O)c2ccc(Cl)cc2)sc(C)c1C | -5% | -25% | ? | -6 | 9.2µM* | -5%
CN(c1ccc(OCC(=O)NCCc2ccccc2)cc1)S(=O)(=O)c1ccc(Cl)cc1 | -11% | 0% | ? | -6 | ? | 0%
CCc1cc2ccccc2nc1SCC(=O)N1CCN(C(=O)c2ccco2)CC1 | 6% | 9% | ? | ? | ? | 1%
CN(Cc1ccccc1)C(=O)[C@@H]1CCCN1C(=O)[C@@H]1CCCN1C(=O)c1cccc(Cl)c1 | 12% | 25% | -14% | -17 | -19% | /
CC(C)(C)OC(=O)C[C@H]1C/C=C\C[C@@H](CC(=O)NCCO)C(=O)N[C@H](C(C)(C)C)COC1=O | 10% | 6% | 3% | 17 | 4% | 4%
Cc1cc(S(=O)(=O)C(CNC(=O)COc2ccc(Cl)cc2)c2cccs2)ccc1F (configuration not stated) | / | / | ? | / | 2.6µM* | /
Cc1ccc(C(=O)N2CCc3ccccc32)cc1[N+](=O)[O-] | 2% | 2% | -20% | 28 | -1% | 2%
N#C/C(=C\c1ccc(O)c(O)c1)C(=O)Nc1ccccc1 | -17% | ? | 10µM* | 23 | 24µM* | ?
N#C/C(=N\Nc1ccc(Cl)cc1)C(N)=S | 9.2µM* | 2.3µM* | 5.8µM* | -81* | 5.8µM* | -4%
O=C(CNc1cccc(S(=O)(=O)N2CCOCC2)c1)N1CCc2ccccc21 | 4% | 7% | 4% | 11 | -5% | ?
Cc1ccc(S(=O)ONc2cccc(NOS(=O)c3ccc(C)cc3)c2)cc1 (configuration not stated) | -2% | -8% | ? | -19 | ? | /
SMILES | HT1080-NT tox | HT1080 IDH1KD tx | DT40 TDP1 no CPT | IL1B secr inh | DT40 TDP1 CPT | uPA generation
Cc1ccc(S(=O)(=O)NCc2cccnc2)cc1C | -3% | 2% | -14% | 34 | -20% | 3%
CS(=O)(=O)c1ccc(Sc2nc3ccccc3s2)c([N+](=O)[O-])c1 | -10% | 21µM* | 13µM* | -121* | 10µM* | -1%
CC(C)(C)OC(=O)N1CCC(NC(=O)c2ncn(Cc3ccccc3)c2C(=O)NC2CCN(C(=O)OC(C)(C)C)CC2)CC1 | -1% | -4% | ? | -18 | 23µM* | -25%
CC(C)Oc1cc(NC(=O)CS(=O)CC(=O)Nc2cccc(C(F)(F)F)c2)c(Cl)cc1Cl (configuration not stated) | ? | ? | 16µM* | -63* | 21µM* | -5%
Clc1ccc2c(c1)C(N1CCNCC1)=Nc1ccccc1O2 | -12% | 4% | 7.3µM*! | 0 | 15µM*! | -16%
Nc1c(C(=O)NCc2cccs2)nnn1CC(=O)Nc1cccc(F)c1 | / | / | -7% | / | 2% | /
CCNC(=O)/C(C#N)=C/c1c(N2CCN(c3ccc(OC)cc3)CC2)nc2c(C)cccn2c1=O | -19% | -4% | 21µM* | -62* | ? | -9%
CCN(CC)c1ccc(NC(=O)c2cc(S(=O)(=O)N3CCc4ccccc43)cn2C)c(C)c1 | / | / | ? | / | -29% | /
CCCN(CCC)CCNC(=O)C1CCN(Cc2nc(-c3ccc(Cl)cc3)oc2C)CC1 | -18% | -22% | 23µM* | ? | ? | 5%
Cc1ccc(CNC(=O)c2sc3nc(C)cc(C)c3c2-n2cccc2)cc1 | / | / | ? | / | -24% | /
Cc1ccccc1NC(=O)CSc1nccn1Cc1ccco1 | -1% | -2% | -28% | -17 | -16% | /
COC(=O)c1ccc(CSc2ccccc2NC(=S)Nc2cccc(SC)c2)o1 | ? | ? | ? | 28 | ? | /
CCn1c(=NC(=O)c2ccc3c(c2)OCCO3)sc2c(C)ccc(OC)c21 | / | / | 23µM* | / | ? | /
CCOC(=O)C1CCN(C(=O)c2c(C)oc3c2C(=O)c2ccccc2C3=O)CC1 | -6% | -15% | 7.3µM* | -76* | 5.2µM* | ?
Cc1ccc(/C=C2/NC(=O)N(Cc3ccccc3)C2=O)o1 | -1% | -4% | 23µM* | 0 | 16µM* | -7%
CC(=O)c1nnn(-c2nc(N)nc(N(c3ccccc3)c3ccccc3)n2)c1C | -1% | 13% | 15µM* | 38 | 29µM* | -3%
COc1ccc(/C=C2\CCc3ccccc3C2=O)cc1Cn1nc(C)cc1C | ? | ? | ? | -51* | ? | -9%
